Structures are written as SMILES. Unmarked numbers belong to inactive results. For some of these results: Results with a measured potency or affinity are listed apart. Calls of active or inactive are those of the source. Unless noted, the rule behind the calls is not given here.

The nature of test [1]: antimalarial activity against Dd2 strain (AID 2302;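 active = growth inhibition above 50% at the single 2 µM test dose, taken to imply half-maximal potency below 2 µM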;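 note: 0% = DMSO untreated growth and 100% = chloroquine plus artemisinin killed control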). Conditions: P. falciparum Dd2 in RBCs, LDH growth readout, 72 h; at 2 µM; active compounds read high.
Test [2] can be described thus: HepG2 cytotoxicity, primary screen, cytotoxicity control for P. falciparum antimalarial project, cell-based, ATP luminescence (AID 2303;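 active = inhibition above 50%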;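 note: 0% = DMSO wells and 100% = digitonin-killed cells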). Conditions: HepG2 viability, 24-48 h, at 10 µM, active compounds read high.
Test [3] deals with L-lactate dehydrogenase (Plasmodium falciparum (isolate CDC / Honduras)) (UniProt Q27743). As to the kind of experiment: PfLDH activity inhibition – cell lysate, 3D7 strain, counter-screen for P. falciparum growth inhibition project (AID 2304).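 Note: 0% = vehicle and 100% = reference inhibitor.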 Conditions: P. falciparum 3D7 crude extract, LDH APAD/NBT absorbance; at 2 µM; active compounds read high. On the technique in general: The purpose of a counterscreen is to sort out artefacts and off-target activity.

Test [4] can be described thus: inhibition of 3D7 malaria parasite growth – strain 3D7 (AID 2306).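 Note: 0% = DMSO wells and 100% = chloroquine plus artemisinin control wells.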 Conditions: P. falciparum 3D7 erythrocytic growth, LDH absorbance, 72 h; at 2 µM; active compounds read high.
The target of test [5] is Calcium-dependent protein kinase 1 (Plasmodium falciparum (isolate 3D7)) (UniProt P62344). As to the kind of experiment: PfCDPK1 kinase inhibitors, biochemical, TCAMS library (AID 1159585; cut-off not given, nearly all actives have IC50 up to about 0.98 µM;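 note: inhibitors leave more ATP so luminescence rises with inhibition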). Conditions: recombinant PfCDPK1, Kinase-Glo ATP depletion luminescence. Background: In Kinase-Glo more light means more ATP remaining.
The target in test [6] is Plasmodium falciparum protein kinase 6 (PK6, PF3D7_1337100) (UniProt Q8IDW1). As to the kind of experiment: PfPK6 kinase inhibitors, biochemical, TCAMS library (AID 1159586). Conditions: recombinant PfPK6, Kinase-Glo ATP depletion luminescence.
Test [7] has as its target Protein kinase 7 (PK7), Plasmodium falciparum 3D7 (PF3D7_0213400) (UniProt Q7YTF7). As to the kind of experiment: inhibition of Plasmodium PK7 catalytic activity – biochemical, TCAMS antimalarial set, Kinase-Glo luminescence (AID 1159587). Conditions: recombinant PfPK7, Kinase-Glo ATP depletion luminescence.
In test [8] the target is Calcium-dependent protein kinase 4 (Plasmodium falciparum (isolate 3D7)) (UniProt Q8IBS5). As to the kind of experiment: PfCDPK4 kinase inhibitors, biochemical, TCAMS library (AID 1159588; cut-off not given, nearly all actives have IC50 up to about 0.91 µM). Conditions: recombinant PfCDPK4, Kinase-Glo ATP depletion luminescence.
Sequence of Calcium-dependent protein kinase 4 (Plasmodium falciparum (isolate 3D7)) (Q8IBS5 whole entry, looked up): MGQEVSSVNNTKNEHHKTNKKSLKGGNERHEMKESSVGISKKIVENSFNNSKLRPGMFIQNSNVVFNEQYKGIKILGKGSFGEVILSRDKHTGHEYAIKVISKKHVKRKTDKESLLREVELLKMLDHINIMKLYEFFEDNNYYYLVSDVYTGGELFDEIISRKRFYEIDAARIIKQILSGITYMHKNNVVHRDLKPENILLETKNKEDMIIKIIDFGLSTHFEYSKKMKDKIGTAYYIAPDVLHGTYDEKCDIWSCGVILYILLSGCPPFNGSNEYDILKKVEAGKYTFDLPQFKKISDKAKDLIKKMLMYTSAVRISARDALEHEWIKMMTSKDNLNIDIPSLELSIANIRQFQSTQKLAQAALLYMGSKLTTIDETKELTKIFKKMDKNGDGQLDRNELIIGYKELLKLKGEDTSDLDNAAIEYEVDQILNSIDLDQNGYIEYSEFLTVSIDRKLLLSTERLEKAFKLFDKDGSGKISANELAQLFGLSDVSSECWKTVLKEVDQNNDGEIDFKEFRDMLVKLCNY

Sequence of Protein kinase 7 (PK7), Plasmodium falciparum 3D7 (PF3D7_0213400) (Q7YTF7 1-343): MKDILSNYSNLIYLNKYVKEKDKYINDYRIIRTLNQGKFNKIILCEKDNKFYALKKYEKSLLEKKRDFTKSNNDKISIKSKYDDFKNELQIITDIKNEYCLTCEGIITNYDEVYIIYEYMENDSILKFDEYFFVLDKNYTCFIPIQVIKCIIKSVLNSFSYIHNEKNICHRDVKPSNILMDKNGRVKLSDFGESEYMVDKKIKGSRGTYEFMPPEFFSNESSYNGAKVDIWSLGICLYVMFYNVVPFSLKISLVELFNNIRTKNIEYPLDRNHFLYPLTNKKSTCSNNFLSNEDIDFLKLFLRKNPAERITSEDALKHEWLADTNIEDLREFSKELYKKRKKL
Sequence of Plasmodium falciparum protein kinase 6 (PK6, PF3D7_1337100) (Q8IDW1 1-305): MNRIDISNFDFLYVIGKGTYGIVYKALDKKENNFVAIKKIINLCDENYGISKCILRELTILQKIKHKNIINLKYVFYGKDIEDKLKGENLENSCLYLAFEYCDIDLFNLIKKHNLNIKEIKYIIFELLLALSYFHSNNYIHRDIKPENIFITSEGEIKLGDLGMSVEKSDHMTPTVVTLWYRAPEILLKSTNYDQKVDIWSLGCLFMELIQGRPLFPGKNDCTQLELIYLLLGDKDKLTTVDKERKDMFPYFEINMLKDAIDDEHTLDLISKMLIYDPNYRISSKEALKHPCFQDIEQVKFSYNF
Sequence of Calcium-dependent protein kinase 1 (Plasmodium falciparum (isolate 3D7)) (P62344 whole entry, looked up): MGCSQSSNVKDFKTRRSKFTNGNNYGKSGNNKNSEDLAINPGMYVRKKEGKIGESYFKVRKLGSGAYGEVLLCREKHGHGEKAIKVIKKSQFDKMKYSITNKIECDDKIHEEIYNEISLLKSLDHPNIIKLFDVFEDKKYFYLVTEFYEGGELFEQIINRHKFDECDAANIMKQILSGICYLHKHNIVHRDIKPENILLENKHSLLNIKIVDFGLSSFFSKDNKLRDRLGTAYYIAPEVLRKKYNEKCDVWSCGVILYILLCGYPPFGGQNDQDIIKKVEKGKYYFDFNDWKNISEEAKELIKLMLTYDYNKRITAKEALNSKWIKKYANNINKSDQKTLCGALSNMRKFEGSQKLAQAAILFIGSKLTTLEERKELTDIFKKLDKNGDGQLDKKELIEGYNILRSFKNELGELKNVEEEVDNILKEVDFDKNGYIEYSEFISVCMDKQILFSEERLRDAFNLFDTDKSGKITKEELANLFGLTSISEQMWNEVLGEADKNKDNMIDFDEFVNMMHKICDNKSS
Sequence of L-lactate dehydrogenase (Plasmodium falciparum (isolate CDC / Honduras)) (Q27743 whole entry, looked up): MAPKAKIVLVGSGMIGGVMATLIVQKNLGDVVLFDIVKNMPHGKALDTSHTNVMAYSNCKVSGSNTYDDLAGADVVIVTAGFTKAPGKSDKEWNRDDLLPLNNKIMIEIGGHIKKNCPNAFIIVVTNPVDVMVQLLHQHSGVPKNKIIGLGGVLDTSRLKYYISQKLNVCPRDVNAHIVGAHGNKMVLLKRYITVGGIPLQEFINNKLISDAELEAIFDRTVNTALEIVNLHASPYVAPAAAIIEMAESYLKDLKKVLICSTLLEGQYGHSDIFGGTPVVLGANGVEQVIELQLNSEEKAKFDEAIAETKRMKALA

Broadly, the inhibition is the drop in the measured response relative to a control, in per cent. For `Cc1ccoc1C(=O)Nc1cccc(-c2cccc(-c3nc4c(C)cccc4[nH]3)c2)c1`, the growth inhibition in test [1] was 79% (active); in test [4] it was 101% (active). The inhibition was 17% in test [2] and -3% in test [3]. Besides, the outcome in test [5], in test [6], in test [7] and in test [8] was inactive.
`O=C1C(c2ccccc2)=C(Nc2cccc([N+](=O)[O-])c2)c2ccccc21`: the growth inhibition in test [1] and in test [4] was 88% (active) in each case. Also, the inhibition was -3% in test [2] and 1% in test [3]. Further, the result in test [5], in test [6], in test [7] and in test [8] was inactive.
Take `COc1cc2ncnc(Nc3ccc(OCc4ccccc4)c(OCc4ccccc4)c3)c2cc1OC`: the growth inhibition in test [1] was 57% (active); in test [4] it was 100% (active). Also, the inhibition in test [2] is 4%; in test [3], -1%. The result in test [5], in test [6], in test [7] and in test [8] was inactive.
On to `NC(=O)c1cccc(CN2Cc3ccccc3OC3(CCN(Cc4c[nH]c5cnccc45)CC3)C2)c1`, for which the growth inhibition in test [1] is 2%; in test [4] it was 94% (active). The inhibition is 9% in test [2] and -2% in test [3]. Also, the outcome in test [5], in test [6], in test [7] and in test [8] was inactive.
On to `CC(C)(C)c1ccc(CN(C[C@@H](O)CNS(=O)(=O)c2cc(Cl)cc(Cl)c2)C(C)(C)C)cc1`, for which the growth inhibition in test [1] was 94% (active); in test [4], 98% (active). The inhibition was 74% (active) in test [2] and -8% in test [3]. Further, the result in test [5], in test [6], in test [7] and in test [8] was inactive.
Regarding `Cc1cccc2[nH]c(-c3cccc(-c4cccc(NC(=O)Nc5ccc(F)c(F)c5F)c4)c3)nc12`, the growth inhibition in test [1] was 99% (active); in test [4] it was 100% (active). In addition, the inhibition in test [2] was 32%; in test [3], 4%. In addition, the result in test [5], in test [6], in test [7] and in test [8] was inactive.
In the case of `CN1CCc2cc(Br)c(O)cc2C1Cc1ccccc1Cl` (stereo not given), the growth inhibition in test [1] is 88% (active); in test [4] it was 98% (active). Besides, the inhibition is 2% in test [2] and -2% in test [3]. The outcome in test [5], in test [6], in test [7] and in test [8] was inactive.
For `CC(=O)Nc1ccc(CN(Cc2ccc(OC(C)(C)C)cc2)Cc2ccc3c(c2)OCCO3)cc1`, the growth inhibition in test [1] was 75% (active); in test [4] it was 91% (active). Besides, the inhibition is 7% in test [2] and 5% in test [3]. Further, the result in test [5], in test [6], in test [7] and in test [8] was inactive.
`CC(C)NCc1cccc(-c2cccc(-c3nc4ccc(F)cc4[nH]3)c2)c1`: the figures for the growth inhibition in test [1] and in test [4] were 85% (active) and 101% (active), respectively. Also, the inhibition in test [2] was 20%; in test [3], 2%. Moreover, the result in test [5], in test [6], in test [7] and in test [8] was inactive.
As for `O=C(/C=C/c1ccc(Cl)c(Cl)c1)NCCCCCN1CCC(NC(=S)Nc2ccc(F)cc2F)CC1`, the growth inhibition was 18% in test [1] and 100% (active) in test [4]. In addition, the inhibition is 20% in test [2] and 1% in test [3]. Further, the result in test [5], in test [6], in test [7] and in test [8] was inactive.
`COC(=O)C(=O)c1c(-c2ccccc2)c(-c2ccc(OC)c(OC)c2)c2c3cc(OC)c(OC)cc3ccn12`: the figures for the growth inhibition in test [1] and in test [4] were 89% (active) and 97% (active), respectively. Further, the inhibition in test [2] is 2%; in test [3], -1%. Besides, the result in test [5], in test [6], in test [7] and in test [8] was inactive.
Consider `Clc1ccc(Nc2nc3ccc(Cl)cc3nc2Nc2ccc(Cl)cc2)cc1`, for which the growth inhibition in test [1] and in test [4] was 99% (active) throughout. Also, the inhibition in test [2] is 79% (active); in test [3] it was 3%. The outcome in test [5], in test [6], in test [7] and in test [8] was inactive.
In the case of `c1cc(C2=N[C@H]3CCCC[C@@H]3N2)ccc1OCCCCCOc1ccc(C2=N[C@@H]3CCCC[C@H]3N2)cc1`, the growth inhibition in test [1] was 23%; in test [4] it was 101% (active). For the same compound, the results for the inhibition in test [2] and in test [3] were 80% (active) and -5%, respectively. Further, the result in test [5], in test [6], in test [7] and in test [8] was inactive.
On to `CC1(C)N=C(N)N=C(N)N1OCCCOc1cccc2ccccc12`, for which the growth inhibition in test [1] is 86% (active); in test [4], 95% (active). In addition, the inhibition in test [2] was 67% (active); in test [3] it was 4%. Also, the outcome in test [5], in test [6], in test [7] and in test [8] was inactive.
Consider `O=S1(=O)NC2(CCN(CCc3ccc(Cl)cc3)CC2)Nc2cc(F)cc(F)c21`, for which the growth inhibition in test [1] was 5%; in test [4], 86% (active). Moreover, the inhibition in test [2] was 7%; in test [3] it was -1%. The outcome in test [5], in test [6], in test [7] and in test [8] was inactive.
For `CC[C@H](C)CNC(=O)c1cncc(-c2ccc(CNCC3CNCCCO3)cc2)c1` (stereo not given in full), the growth inhibition in test [1] is -2%; in test [4], 100% (active). For the same compound, the inhibition was -5% in test [2] and -1% in test [3]. Also, the result in test [5], in test [6], in test [7] and in test [8] was inactive.
With `O=C(c1ccc(OCCn2ccnc2)cc1)N1CCC(c2ccc(Br)cc2)C1` (stereo not given), the growth inhibition is 99% (active) in test [1] and 100% (active) in test [4]. The inhibition in test [2] is 49%; in test [3], -3%. The outcome in test [5], in test [6], in test [7] and in test [8] was inactive.
On to `Oc1ccc(CCNc2nc(NCc3ccccc3-c3ccccc3)nc(N3CCCNCC3)n2)cc1`, for which the growth inhibition is 20% in test [1] and 95% (active) in test [4]. The results for the inhibition in test [2] and in test [3] were 26% and -5%, respectively. Also, the result in test [5], in test [6], in test [7] and in test [8] was inactive.
As for `Cc1cc(-c2ccnc(Nc3cccc(C#N)c3)n2)cc(C)c1O`, the growth inhibition is 54% (active) in test [1] and 88% (active) in test [4]. Further, the values for the inhibition in test [2] and in test [3] were 50% (active) and 5%, respectively. Further, the result in test [5], in test [6], in test [7] and in test [8] was inactive.
For `COc1ccccc1N1CCN(CCCCN(C(=O)Nc2cccc(Cl)c2)C(=O)Nc2cccc(Cl)c2)CC1`, the growth inhibition in test [1] is 65% (active); in test [4] it was 100% (active). In addition, the inhibition in test [2] is 4%; in test [3], 7%. The outcome in test [5], in test [6], in test [7] and in test [8] was inactive.

Values taken from PubChem BioAssay.
